Experimental findings from PubChem BioAssay (NCATS) are described below.

A short description of test [1]: Cell Viability - SK-N-SH (AID 435; calls by dose curve; note: potency is the fitted concentration of half-maximal effect). The settings on record: SK-N-SH neuroblastoma cell viability qHTS. The procedure, abridged:
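Luminescent ATP signal served as the viability read-out after 40 hours of compound treatment of human neuroblastoma SK-N-SH cells. Concentration-response data, scaled between DMSO and 100 uM tamoxifen, gave AC50 values by standard Hill modeling.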
(In general: Quantitative high-throughput screening tests each substance at several concentrations.)

The nature of test [2]: Cell Viability - N2a (AID 540).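 Note: plate controls were DMSO alone for no effect and tamoxifen control for full effect; nearly all actives have a fitted effect of over 45% in size.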 The settings on record: N2a mouse neuroblastoma cell viability; activity change, negative = cytotoxicity: at 92.2 µM (top of the series). In a few lines:
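N2a mouse neuroblastoma, 1500 cells/well, 5 hr settle; compound 40 hr, 37 °C; CellTiter-Glo 20 min RT; luminescence; Hill-fit AC50.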

Test [3] in a line: Cell Viability - H-4-II-E (AID 543). Note: % is set by controls: 0 for no effect and ±100 for the full control effect; nearly all actives have a fitted effect of over 35% in size. The settings on record: H-4-II-E rat hepatoma viability; series mostly up to 92.2 µM. In a few lines:
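qHTS, rat hepatoma H-4-II-E, 1500 cells/well; 40 hr compound exposure, 37 °C; CellTiter-Glo ATP luminescence after 20 min RT; AC50 by standard Hill fit.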

A short description of test [4]: Cell Viability - Renal Proximal Tubule (AID 545).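 Note: 0% = DMSO only and -100% = 100 µM tamoxifen; nearly all actives have a fitted effect of over 40% in size.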 The settings on record: renal proximal tubule cells viability, primary cells of rat origin; activity change, negative = cytotoxicity: at 91.7 µM (top of the series). The procedure, abridged:
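Luminescent ATP signal (CellTiter-Glo) served as the viability read-out after 40 hr compound exposure of freshly isolated rat proximal tubule cells at 37 °C. Concentration-dependent ATP loss was fitted with the Hill equation to give AC50.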

The nature of test [5]: Cell Viability - LYMP2-001 (AID 921).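 Note: cells exposed to compound for 24 h at 37 °C; 0% = DMSO only and full inhibition = tetraoctylammonium bromide control wells; nearly all actives have a fitted effect of over 70% in size.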 Particulars: LYMP2-001 lymphoblastoid cell viability; series mostly up to 92.2 µM. In a few lines: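 Steps: seed 2500 lymphoblastoid cells/well; 5 hr, 37 C; add compound; 24 hr, 37 C; CellTiter-Glo reagent, 30 min room temperature; read luminescence. Concentration-response modeled by Hill equation for AC50.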
The nature of test [6]: MultiTox-Fluor Cytotoxicity Assay - LYMP1-002 - Dead Cells (AID 960).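 Note: 0% = DMSO and 100% = tetraoctylammonium bromide; nearly all actives have a fitted effect of over 60% in size.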 The settings on record: LYMP1-002 lymphoblastoid cells, dead-cell protease fluorescence; series mostly up to 46.1 µM. In a few lines: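 Readout: fluorescence at 485/520 from cell-impermeant bis-AAF-R110 cleaved by proteases leaking from damaged cells. LYMP1-002 lymphoblastoid line, 16 hr compound treatment at 37 C, concentration-response in qHTS format; Hill-equation AC50 values.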

Test [7] is described as follows: Cell Viability - LYMP1-003 - Assay at 40 hr (AID 964). Note: % is set by controls: 0 for no effect and ±100 for the full control effect; nearly all actives have a fitted effect of over 60% in size. Particulars: LYMP1-003 lymphoblastoid viability; series mostly up to 92.2 µM. In a few lines:
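LYMP1-003 lymphoblastoid cells, 2500/well; 5 hr preincubation, 40 hr compound exposure, 37 C; CellTiter-Glo 30 min RT; luminescence; Hill-fit AC50. Positive control tetraoctylammonium bromide.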

Test [8] is described as follows: Cell Viability - LYMP2-004 (AID 966).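 Note: cells exposed to compound for 24 h; plate controls were DMSO only for no effect and tetraoctylammonium bromide control for full effect; nearly all actives have a fitted effect of over 65% in size.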 Particulars: LYMP2-004 lymphoblastoid cell viability, qHTS; series mostly up to 92.2 µM. In a few lines:
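Luminescent ATP read-out (CellTiter-Glo, 30 min RT) after 24 hr compound exposure at 37 C; 2500 lymphoblastoid cells/well, complete medium. Decrease in ATP = cytotoxicity; AC50 from standard Hill model.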

Test [9] is described as follows: Cell Viability - LYMP2-009 (AID 968).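 Note: cells exposed to compound for 24 h at 37 °C; 0% = DMSO alone and the full-kill end = tetraoctylammonium bromide at 92 µM; nearly all actives have a fitted effect of over 55% in size.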 The settings on record: LYMP2-009 lymphoblastoid cell viability; series mostly up to 92.2 µM.
Test [10] in a line: Cell Viability - LYMP2-015 (AID 971).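 Note: cells exposed to compound for 24 h; 0% = DMSO only and full effect = 92 µM tetraoctylammonium bromide; nearly all actives have a fitted effect of over 55% in size.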 Particulars: LYMP2-015 lymphoblastoid cell viability; series mostly up to 92.2 µM. In a few lines: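 qHTS cytotoxicity: 2500 cells/well, 5 hr 37 C, compound 24 hr 37 C, CellTiter-Glo 30 min RT, luminescence. Loss of ATP = toxicity; AC50 via standard Hill fit.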
Test [11] in a line: Cell Viability - LYMP2-017 (AID 972).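 Note: cells exposed to compound for 24 hours at 37 °C; % is set by controls: 0 for no effect and ±100 for the full control effect; nearly all actives have a fitted effect of over 55% in size.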 The settings on record: LYMP2-017 lymphoblastoid cell viability; series mostly up to 92.2 µM. The procedure, abridged: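 Luminescent ATP read-out (CellTiter-Glo, 30 min RT) reports viable cell number. Cells: human lymphoblastoid line, 2500 per well, 5 hr preincubation, 24 hr compound exposure at 37 C. AC50 is derived from qHTS concentration-response data using the standard Hill model.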

Test [12] in a line: Cell Viability - LYMP2-019 (AID 973).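 Note: cells exposed to compound for 24 h at 37 °C; 0% = DMSO alone and full effect = 92 µM tetraoctylammonium bromide; nearly all actives have a fitted effect of over 55% in size.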 Particulars: LYMP2-019 lymphoblastoid cell line viability; series mostly up to 92.2 µM. In a few lines:
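qHTS, 1536-well; 2500 cells/well; 5 hr pre-incubation, 24 hr compound exposure, 37 C; CellTiter-Glo added, 30 min RT; luminescence read; AC50 via standard Hill equation.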

Test [13] is described as follows: Cell Viability - LYMP2-010 (AID 981). Particulars: LYMP2-010 lymphoblastoid cell viability, qHTS; series mostly up to 92.2 µM. The procedure, abridged:
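qHTS cytotoxicity, 1536-well: 2500 cells/well, 5 hr settle, 24 hr compound at 37 C, CellTiter-Glo 30 min RT, luminescence read. Decrease in ATP = toxicity; AC50 via standard Hill equation. Positive control tetraoctylammonium bromide.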

A short description of test [14]: qHTS assay for small molecule agonists of retinoid X receptor alpha signaling (AID 588544; calls by dose curve). Particulars: HEK293T RXRa-UAS-bla, beta-lactamase reporter, 18 h; 530 nm emission.
The target in test [15] is Retinoic acid receptor RXR-alpha (Homo sapiens) (UniProt P19793). The description is as above. Particulars: HEK293T RXRa-UAS-bla, beta-lactamase reporter, 18 h; series mostly up to 76.7 µM.
For test [16], the target named is Thyroid hormone receptor beta (Homo sapiens) (UniProt P10828). Kind of test: qHTS assay for small molecule antagonists of thyroid hormone receptor beta signaling (AID 588547; active = well fitted inhibition curve with a large enough effect in the signal ratio, with a control signal flat, not every such curve was filed as active; the % refers to the signal ratio;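 note: cells stimulated with 0.4 nM T3 agonist during compound exposure; % is set by controls: 0 for no effect and ±100 for the full control effect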). Particulars: TR-UAS-bla HEK293, beta-lactamase ratio, antagonist mode, 18 h. In a few lines: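 TR-UAS-bla GripTite HEK293 cells in 2% charcoal/dextran FBS medium were preincubated 4 h at 37 C, given compound (0.59 nM to 92 uM) plus 0.4 nM T3 (final) for 18 h, then CCF4 for 2 h at RT; Hill fit gave IC50.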

Test [17] is described as follows: qHTS assay for small molecule disruptors of the mitochondrial membrane potential - 5 hr assay (AID 651755; calls by dose curve; note: % is set by controls: 0 for no effect and ±100 for the full control effect; nearly all actives have a fitted effect of over 40% in size). The settings on record: JC-1-type ratio dye; series mostly up to 92.2 µM. The procedure, abridged: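 Seed HepG2 overnight, add compound, incubate 5 hr at 37C and 5% CO2, stain 30 min with Mito-MPS, then measure monomer (490/535 nm) and aggregate (540/590 nm) fluorescence.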

Test [18] is described as follows: qHTS assay for small molecule agonists of the antioxidant response element (ARE) signaling pathway measured by Nrf2-dependant transcriptional activity (AID 720636; active = well fitted curve in the direction sought with a large enough effect in the repeat runs; an effect the other way counts as inactive or inconclusive; note: % of control where 0% means no effect). The settings on record: ARE-luc HepG2, Nrf2 luciferase reporter, 16 h; series mostly up to 92.4 µM. In a few lines: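 Nrf2-dependent transcription is measured in ARE-luc HepG2 cells: compound is applied for 16 hr at 37 C after a 6 hr attachment period, and luciferase activity is quantified by luminescence using ONE-Glo.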

Test [19] addresses Nuclear receptor subfamily 1 group I member 2 (Rattus norvegicus) (UniProt Q9R1A7). Kind of test: qHTS assay for small molecule activators of the rat pregnane X receptor (rPXR) signaling pathway (AID 651751; call rule not given here; note: 0% is about no effect). Particulars: rPXR reporter cells, luciferase (One-Glo), 24 h.
Test [20] is described as follows: MultiTox-Fluor Cytotoxicity Assay - LYMP1-001 - Live Cells (AID 947).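 Note: 0% = DMSO only and full inhibition = tetraoctylammonium bromide control.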 Particulars: LYMP1-001 lymphoblastoid cells, live-cell protease fluorescence viability; series mostly up to 92.2 µM.

“And” between values parts separate entries of the source, which are not always exact repeats. Equal entries are not always repeated. Results filed as inconclusive are left out. The source made the active and inactive calls. Unless noted, calls come from the whole dose curve; as a rule, active = well fitted curve in the direction sought with a large enough effect; inconclusive = small, poorly fitted or top-dose-only effect, or another doubt; inactive = no such curve, though single readings can be large; an effect the other way counts as inactive or inconclusive. Where only a bound is given, the exact number is not on record here.

Thyroid hormone receptor beta (Homo sapiens), sequence (P10828 whole entry, looked up): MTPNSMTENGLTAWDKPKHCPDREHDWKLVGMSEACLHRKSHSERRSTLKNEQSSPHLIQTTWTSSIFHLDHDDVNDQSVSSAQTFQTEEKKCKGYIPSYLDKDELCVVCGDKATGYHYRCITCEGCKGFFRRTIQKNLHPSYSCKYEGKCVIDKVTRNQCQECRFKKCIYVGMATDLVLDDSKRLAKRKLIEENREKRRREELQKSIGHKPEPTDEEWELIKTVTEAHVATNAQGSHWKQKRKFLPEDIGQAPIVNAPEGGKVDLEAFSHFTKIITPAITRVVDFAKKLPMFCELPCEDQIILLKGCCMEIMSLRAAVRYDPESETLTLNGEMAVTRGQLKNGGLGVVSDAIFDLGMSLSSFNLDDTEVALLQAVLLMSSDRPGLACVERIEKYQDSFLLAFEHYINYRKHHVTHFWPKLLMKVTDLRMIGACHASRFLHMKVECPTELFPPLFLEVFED
Nuclear receptor subfamily 1 group I member 2 (Rattus norvegicus), sequence (Q9R1A7 whole entry, looked up): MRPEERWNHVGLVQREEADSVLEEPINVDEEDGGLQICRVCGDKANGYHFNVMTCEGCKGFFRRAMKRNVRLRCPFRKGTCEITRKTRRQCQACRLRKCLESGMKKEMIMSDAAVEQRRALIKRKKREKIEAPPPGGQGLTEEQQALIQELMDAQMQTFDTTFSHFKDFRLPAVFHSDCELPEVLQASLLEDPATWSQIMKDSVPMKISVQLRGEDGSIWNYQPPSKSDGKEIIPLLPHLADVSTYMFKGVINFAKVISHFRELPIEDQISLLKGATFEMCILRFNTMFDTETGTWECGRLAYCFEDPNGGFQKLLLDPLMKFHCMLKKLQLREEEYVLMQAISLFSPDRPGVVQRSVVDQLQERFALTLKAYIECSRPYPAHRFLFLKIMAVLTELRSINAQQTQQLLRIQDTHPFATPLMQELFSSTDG
Retinoic acid receptor RXR-alpha (Homo sapiens), sequence (P19793 whole entry, looked up): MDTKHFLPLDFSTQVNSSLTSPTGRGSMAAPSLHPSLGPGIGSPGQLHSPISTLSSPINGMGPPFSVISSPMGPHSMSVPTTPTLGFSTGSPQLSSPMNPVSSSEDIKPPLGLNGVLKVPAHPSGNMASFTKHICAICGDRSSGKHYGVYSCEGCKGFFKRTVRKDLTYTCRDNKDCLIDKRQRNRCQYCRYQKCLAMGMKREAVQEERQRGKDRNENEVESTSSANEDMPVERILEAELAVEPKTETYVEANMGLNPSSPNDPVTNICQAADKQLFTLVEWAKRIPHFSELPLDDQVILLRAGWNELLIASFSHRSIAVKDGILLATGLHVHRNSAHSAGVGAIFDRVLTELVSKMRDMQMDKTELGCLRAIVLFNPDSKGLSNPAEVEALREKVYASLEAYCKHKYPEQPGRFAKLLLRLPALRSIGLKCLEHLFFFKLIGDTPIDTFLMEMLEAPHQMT

In the case of `CCOC(=O)C1OC1c1ccccc1` (configuration not stated), the Potency in [1] was > 92 µM (inactive). Further, the activity change, negative = cytotoxicity in [2] is 0.144% (inactive). In addition, the Potency entry in test [3], in test [4], in test [5], in test [6], in test [7] and in test [8] was “inactive” each time. Further, the Potency entry in test [9], in test [10], in test [11], in test [12], in [13] and in [15] was “inactive” each time. For the same molecule, the Potency entry in test [17] and in [18] was “inactive” throughout. Besides, the max response is 2.55% in test [14] and 9.31% (inactive) in test [19]. Also, the activity change % (negative = inhibition) in test [16] was 6.36% (inactive).

Regarding `c1ccc2ncccc2c1`, in test [1], the Potency is > 92 µM (inactive). In addition, the activity change, negative = cytotoxicity in test [2] is -5.79% (inactive). Moreover, the Potency entry in test [3], in [4], in test [5], in test [20], in test [6] and in [7] was “inactive” each time. For the same molecule, the Potency entry in [8], in test [9], in test [10], in [11], in test [12] and in test [13] was “inactive” throughout. Moreover, the Potency entry in test [15], in test [17] and in [18] was “inactive” throughout. Besides, the values for the max response in [14] and in test [19] were 5.03% and 5.68% (inactive), respectively. Moreover, the activity change % (negative = inhibition) in test [16] is 3.38% (inactive).

For the molecule `CC(=O)OCc1ccc2c(c1)OCO2`, the Potency in test [1] is > 92 µM (inactive). In test [2], the activity change, negative = cytotoxicity is -15.3% (inactive). Further, the Potency result in [3], in [4], in test [5], in test [20], in test [6] and in [8] was “inactive” in each case. Also, the Potency result in test [9], in [10], in test [11], in [12], in test [13] and in [15] was “inactive” throughout. Further, the Potency entry in test [17] and in test [18] was “inactive” throughout. Further, the figures for the max response in test [14] and in test [19] were 17.8% and -6.58% (inactive), respectively. Moreover, the activity change % (negative = inhibition) in [16] is -11.5% (inactive).

Regarding `OCC(CO)(CBr)CBr`, the Potency in test [1] was > 92 µM (inactive). In addition, in [2], the activity change, negative = cytotoxicity was -2.21% (inactive). In addition, the Potency result in [3], in test [4], in [5], in [20], in test [6] and in test [7] was “inactive” in each case. Further, the Potency result in test [8], in [9], in test [10], in [11], in test [12] and in test [13] was “inactive” each time. Further, the Potency entry in test [15], in test [17] and in test [18] was “inactive” throughout. The max response is 0.243% and -1.22% in test [14]; 4.89% (inactive) and 3.86% (inactive) in test [19]. In addition, the activity change % (negative = inhibition) in test [16] is -10.9% (inactive) and 7.42% (inactive).

Consider `C1CCCNCC1`, for which the Potency in test [1] is > 92 µM (inactive). Also, the activity change, negative = cytotoxicity in test [2] was -7.29% (inactive). Further, the Potency result in test [3], in test [4], in [5], in test [20], in [7] and in [8] was “inactive” each time. The Potency entry in test [9], in [10], in [11], in test [12], in test [13] and in [15] was “inactive” throughout. For the same molecule, the Potency result in test [17] and in test [18] was “inactive” throughout. Moreover, the max response was -9.69% in test [14] and 1.16% (inactive) in test [19]. The activity change % (negative = inhibition) in test [16] was -19.9% (inactive).

In the case of `Cc1ccc(C(=O)O)cc1[N+](=O)[O-]`, the Potency in [1] was > 92 µM (inactive). In addition, in test [2], the activity change, negative = cytotoxicity was 4.91% (inactive). For the same molecule, the Potency entry in test [3], in test [4], in [5], in test [20], in test [6] and in test [7] was “inactive” each time. Moreover, the Potency entry in [8], in test [9], in [10], in test [11], in test [12] and in [13] was “inactive” throughout. The Potency entry in test [15], in test [17] and in test [18] was “inactive” each time. Also, the figures for the max response in test [14] and in test [19] were 0.231% and 1.55% (inactive), respectively. Also, the activity change % (negative = inhibition) in test [16] is 2.7% (inactive).
